Inconclusive results are not listed. Entries that show only a call come without a potency. Calls of active or inactive are those of the source. Calls come from the whole dose curve; as a rule, active = well fitted inhibition curve with a large enough effect; inconclusive = small, poorly fitted or top-dose-only effect; inactive = flat fitted curve, though single readings scatter.
Potency is the fitted concentration of half-maximal effect.

A short description of the assay: qHTS for Inhibitors of Plasmodium falciparum (7G8) proliferation (AID 504316). Note: nearly all actives have a fitted effect of over 65% in size. Conditions: P. falciparum 7G8 in erythrocytes, SYBR Green DNA, 72 h; series mostly up to 6.7 µM. From the text:
Plasmodium falciparum is a virulent malarial parasite that kills 1-2 million people worldwide each year. Malaria not only inflicts tremendous suffering and morbidity on the human population, but has dramatically influenced the course of civilization with profound sociological and economic implications (Shah, S. 2010). Transmitted by mosquitoes, the sporozoite form of the parasite enters the blood stream to infect hepatocytes, where they become merozoites that infect red blood cells (erythrocytes). Within erythrocytes, merozoites begin a […] cycle of growth and division, after which the parasite is released to infect new red blood cells. Gametocytes, which form within erythrocytes as well, circulate in the bloodstream and are ingested by the mosquito, thereby completing the life cycle (see CDC website). To profile malarial lines for differential chemical responses and to identify inhibitors of malarial growth, an assay that measures P. falciparum growth and replication within erythrocytes was employed. This assay uses a DNA binding fluorescent dye (SYBR Green) to detect parasite DNA following cell lysis. Because mature erythrocytes lack DNA, only Plasmodium-derived DNA is detected. The P. falciparum line cp250, derived from a malarial isolate from Cambodia, (Mu, J., et al. 2010) was added to the panel of lines, Dd2, HB3, 7G8 and GB4 in this study. Laboratory of Assay Development and Screening Technology [ADST] and NIH Chemical Genomics Center [NCGC] Boston University, Chemistry Department, Center for Chemical Methodology and Library Development [CMLD-BU] NIH National Institute of Allergy and Infectious Diseases [NIAID]
ADST Assay Protocol Summary: The 1536-well SYBR Green viability assay was based on the method of Bennett et al (2004) and described previously in 1536-well format (Yuan J., et al. 2009). For screening 3 ul culture medium was dispensed into 1536 well black clear bottom plates (Aurora Biotechnologies) using a Multidrop Combi (Thermo Fisher Scientific Inc.), 23 nL compounds in DMSO were added by a pin transfer (Cleveland, P.H. and Koutz, P.J, 2005) using a pin tool-based delivery system (Kalypsys), and 5 ul of erythrocytes infected with P. falciparum one of five lines (cp250, Dd2, HB3, 7G8 or GB4, 0.3% parasitemia, 2.5% hematocrit final concentration) were added. The plates were incubated at 37C in a humidified incubator in 5% CO2 for 72 h, and 2 ul lysis buffer (20 mM Tris HCl, 10 mM EDTA, 0.16% saponin, 1.6% triton X, 10X SYBR Green I (supplied as 10,000X final concentration by Invitrogen) was added to each well. The plates were mixed for 25 sec with gentle shaking and incubated overnight at room temperature in the dark. The following morning, fluorescence intensity at 485(14) nm excitation and 535(25) nm emission wavelengths was measured on an EnVision (Perkin Elmer) plate reader. Plate reads were normalized relative to the control inhibitor (0.29 uM artemisinin) and vehicle (DMSO) wells present on each plate and then corrected by an algorithm using vehicle-only control plates at the beginning and end of the compound plate stack. References Shah, S. (2010). The Fever: how malaria has ruled humankind for 500,000 years. New York, Sarah Crichton Books. CDC web site, http://www.cdc.gov/malaria/about/biology/index.html Mu, J., Myers, R.A., Jiang, H., Liu, S., Ricklefs, S., Waisberg, M., Chotivanich, K., Wilairatana, P., Krudsood, S., White, N.J., et Plasmodium falciparum genome-wide scans for positive selection, recombination hot spots and resistance to antimalarial drugs Nature Genetics 2010, 42, pp 268-271 Bennett TN, Paguio, M., Gligorijevic, B., Seudieu, C., Kosar, A. D., Davidson, E., and Roepe, P. D. Novel, rapid, and inexpensive cell-based quantification of antimalarial drug efficacy Antimicrobial Agents Chemother. 2004, 48(5): pp 1807-10 Yuan J, Johnson RL, Huang RL, Wichterman J, Jiang HY, Hayton K, Fidock DA, Wellems TE, Inglese J, Austin CP, Su XZ. […]
As to `CCCCC1=CC2=CC(=O)C(C)(OC(=O)CC)C(=O)C2=CN1c1cccc(C#N)c1` (stereo not given), the Potency result is “inactive”. In the case of `CCOC(=O)NN=C1C[C@@H](O)[C@@H](O)[C@@H]2[C@H]3C(=O)N(C4CCCCC4)C(=O)[C@@H]3CC[C@@H]12` it was “inactive”; in that of `COC(=O)C1=C(C)N(Cc2ccccc2)C(=O)NC1c1ccco1` (stereo not given), “inactive”; in that of `CCN1C(=O)N[C@@H](c2ccc(Br)cc2)C(C(C)=O)=C1C`, “inactive”. In the case of `COc1cccc(CC(=O)N2CCc3nc(-c4ccccc4)c4c(c3C2)CO[C@@H](C)C4)c1` it was “inactive”. In the case of `CC1(OC(=O)c2cnc3ccccc3n2)C(=O)C=C2C=C3CCCN3C=C2C1=O` (stereo not given) it was “inactive”; in that of `CCCCC1=CC2=C(c3ccco3)C(=O)C(C)(OC(=O)c3ccc(OC)cc3)C(=O)C2=CN1C1CC1` (stereo not given), “inactive”. Regarding `CCN1C(=O)N[C@@H](c2cccc(C(F)(F)F)c2)[C@H](C(=O)OC)[C@H]1C`, the Potency result was “inactive”. In the case of `COC(=O)CCC(=O)OC1(C)C(=O)C2=CN(Cc3ccccc3)C(c3ccc(OC)cc3)=CC2=C(Br)C1=O` (stereo not given) it was “inactive”; in that of `C=CCOC(=O)N[C@H](C(C(=O)OC)=C(C)NCc1ccccc1)c1cccc(F)c1`, “inactive”; in that of `CC#CCN1c2ccccc2[C@]23C[C@@H](C(=O)OC)N(C(=O)COCc4ccccc4)C2=NC(C(=O)OC)=C(C(=O)OC)[C@H]13`, “inactive”. In the case of `COC(=O)C1=C(C(=O)OC)[C@@H]2N(C)c3ccccc3[C@@]23C[C@@H](C(=O)OC)N(C(=O)CC(C)C)C3=N1` it was “inactive”; in that of `COC(=O)N[C@H](CC(C)=O)c1ccc(Cl)cc1`, “inactive”; in that of `COc1ccc(C2=CC3=C(Br)C(=O)C(C)(OC(=O)c4cnc5ccccc5n4)C(=O)C3=CO2)cc1` (stereo not given), “inactive”.

Consider `CCN1C(=O)N[C@@H](c2cccc(C(F)(F)F)c2)C(C(C)=O)=C1C`, for which the Potency entry was “inactive”. In the case of `COC(=O)C1=C(C(=O)OC)[C@@H]2N(C)c3ccccc3[C@@]23C[C@@H](C(=O)OC)N(S(=O)(=O)c2ccc(C#N)cc2)C3=N1` it was “inactive”. In the case of `CCCCc1nc2c(c3c1C[C@H](C)OC3)CN(S(=O)(=O)c1ccc(C#N)cc1)CC2` it was “inactive”; in that of `COCCN1C(=O)N[C@@H](c2cccc(C(F)(F)F)c2)C(C(=O)OC)=C1C`, “inactive”; in that of `COC/C=C/C1=CC2=CC(=O)C(C)(OC(=O)c3cnc4ccccc4n3)C(=O)C2=CN1CCc1ccccn1` (stereo not given), “inactive”. In the case of `COC/C=C/C1=CC2=CC(=O)C(C)(OC(=O)c3cnc4ccccc4n3)C(=O)C2=CN1Cc1ccccc1` (stereo not given) it was “inactive”. Regarding `COc1ccc(N2C=C3C(=O)C(C)(OC(=O)CCc4ccccc4)C(=O)C=C3C=C2c2ccc(C#N)cc2)cc1` (stereo not given), the Potency entry is “inactive”. In the case of `CCCCc1nc2c(c3c1C[C@H](C)OC3)CN(C(=O)N[C@H](C(=O)OC)C(C)C)CC2` it was 1350 nM (active); in that of `CCOC(=O)CN1C(=O)N[C@@H](CCc2ccccc2)C(C(C)=O)=C1C`, “inactive”; in that of `CC[C@@H](C)CN1C(=O)N[C@@H](CCc2ccccc2)C(C(C)=O)=C1C`, “inactive”. The value for `CCOC(=O)CCCNC(=O)N1CCc2nc(-c3ccccc3)c3c(c2C1)CO[C@@H](C)C3` was “inactive”. For the compound `CCOC(=O)CN1C(=O)N[C@@H](c2cccc(F)c2)C(C(=O)OC)=C1C`, the Potency result is “inactive”. In the case of `CCO[C@H](c1cc(OC)cc([N+](=O)[O-])c1OC)[C@H](C)C=CCC(=O)OC` it was “inactive”; in that of `CC1(OC(=O)c2ccc(Cl)nc2)C(=O)C=c2cc(-c3ccsc3)ncc2=C1OC(=O)C1CCCC1` (stereo not given), “inactive”. In the case of `COC/C=C/C1=CC2=CC(=O)C(C)(OC(=O)c3cnc4ccccc4n3)C(=O)C2=CN1CCCOC(C)C` (stereo not given) it was “inactive”; in that of `CC1(OC(=O)CCc2ccccc2)C(=O)C=C2C=C(c3ccc(C#N)cc3)N(CCc3ccccn3)C=C2C1=O` (stereo not given), “inactive”. The value for `CCN1C(=O)N[C@@H](CCc2ccccc2)C(C(=O)OC)=C1C` was “inactive”; that for `CCCC[C@]12Cc3c(ccc4ccccc34)[C@H](O1)C1=C(O2)C(=O)c2ccccc2C1=O` was 1510 nM (active); that for `Cc1ccc(S(=O)(=O)N[C@@H]2COC(=O)[C@@H](C)COC(=O)CC=C[C@H]2C)cc1` was “inactive”.

For the compound `CC(C)OCCCN1C=C2C(=O)C(C)(OC(=O)CCc3ccccc3)C(=O)C=C2C=C1c1ccc(C#N)cc1` (stereo not given), the Potency result was “inactive”. Consider `COC/C=C/C1=CC2=CC(=O)C(C)(OC(=O)c3cnc4ccccc4n3)C(=O)C2=CN1CCc1c[nH]c2ccccc12` (stereo not given), for which the Potency entry is “inactive”.

Regarding `CCCCC1=CC2=C(c3ccco3)C(=O)C(C)(OC(=O)c3ccc(OC)cc3)C(=O)C2=CN1CCCCO` (stereo not given), the Potency entry was “inactive”. The value for `CCCCc1nc2c(c3c1C[C@H](C)OC3)CN(C(=O)NCc1ccco1)CC2` was “inactive”. Turning to `C[C@H]1Cc2c(-c3ccccc3)nc3c(c2CO1)CN(C(=O)C1CC1)CC3`, the Potency entry is “inactive”.

Regarding `COC(=O)CC1c2ccccc2C=C(C)N1C(=O)OC` (stereo not given), the Potency result was “inactive”. The value for `O=C1c2cc(Br)ccc2O[C@@H](c2ccc3c(c2)OCO3)[C@@H]1O` was “inactive”.

Values taken from PubChem BioAssay (NCATS).
